Here are results for 95 compounds from PubChem BioAssay AID2315 (National Center for Advancing Translational Sciences (NCATS), 2010).

The whole screen tested about 290,000 compounds, of which about 27,000 (9.3%) were called active. This excerpt belongs to a sample that is enriched for actives. Unmarked numbers belong to inactive results. Cut-off read from the data, not from the text of the source: active = inhibition mostly above about 28% (no sharp cut-off); inactive = mostly below about 43%.

This assay in a line: A qHTS for Small Molecule Inhibitors of Shiga Toxin. Note: 0% is about no effect. Conditions: Vero cells, Shiga toxin protein synthesis inhibition reporter; at 38.7 µM, active compounds read high.
The term inhibition denotes the change of the read-out against control, counted positive when it falls. Regarding `O=C(N/N=C\c1cccnc1)c1cc(-c2ccccc2)nc2c(Cl)cccc12`, the inhibition is -27%.

In the case of `CCOc1cccc(/C=N/NC(=S)NCCN2CCOCC2)c1O`, the inhibition is 22.8%.

In the case of `COC(=O)c1nc(NC(=O)c2ccc(F)cc2)n[nH]1`, the inhibition is 0.673%.

Regarding `CCCSc1nsc(N)n1`, the inhibition is 11%. Under `Cc1ccc2c(c1)N(CC(=O)N1CCC(C)CC1)C(=O)c1cccnc1O2` stands 9.85%; under `CCCCSc1nnc(-c2ccc(NC(=O)CC)cc2)n1C`, -10.7%. Under `O=C(Nc1ccc(F)cc1)c1cccnc1N1CCOCC1` stands 28.6%. Consider `CCN(CC)CCCSc1nc2ccccc2s1`, for which the inhibition was 47.9%. Under `COc1cccc(-c2cc3nc4c(c(N5CCC6(CC5)OCCO6)n3n2)CCCC4)c1` stands 63.6% (active); under `O=C(Nc1ccc(Cl)cn1)c1cnn2cccnc12`, 85.1% (active).

Turning to `O=C1c2ccccc2C(=O)c2c1cccc2N1CCN(Cc2ccccc2)CC1`, the inhibition is 47.7%. Under `CN(CC(=O)Nc1ccc(Cl)cc1)C(=O)CNC(=O)c1ccc2ccccc2c1` stands 121% (active). Under `CCOC(=O)C1=C(CCc2ccccc2)NC(=O)NC1c1ccc2ccccc2c1` (stereo not given) stands 2.87%. As for `CC(=O)c1ccc(NC(=O)Nc2ccc([N+](=O)[O-])cc2C)cc1`, the inhibition is -6.96%. As for `CC1CCN(C(=O)c2ccc3c(=O)n4c(nc3c2)CCCCC4)CC1`, the inhibition was 19.9%. Then `Cc1c(C(=O)NCC2CCCO2)sc2nc(-c3ccccc3)cn12` (stereo not given), with 93% (active); and `COc1ccccc1N1CCN(C(=O)c2cc(-c3ccc(Cl)c(Cl)c3)on2)CC1`, with 0.847%.

Take `Cc1ccccc1C(=O)Nc1ccccc1NC(=O)c1ccccc1C`: the inhibition is -1.64%. With `COC(=O)c1ccc(NC(=O)c2cc(Cl)ccc2OC)cc1`, the inhibition is 1.91%. Then `Cn1ccc(NC(=O)Nc2ccc(Cl)cc2)n1`, with 93% (active); and `O=C(NC1CCC(O)CC1)c1ccccc1OCc1ccc(F)cc1` (stereo not given), with -2.79%; and `CN(C)/C=C/C(=O)c1ccccc1F`, with 30.4%. As for `Cc1csc(NC(=O)Nc2ccccc2[N+](=O)[O-])n1`, the inhibition was 67.7% (active).

Take `COc1cccc(C(=O)Nc2ccc(NC(=O)c3ccco3)cn2)c1`: the inhibition was 124% (active).

Take `COc1ccc(CNS(=O)(=O)c2cc(-c3cc(C)no3)ccc2C(C)C)cc1`: the inhibition was -15.5%. For the compound `COc1cc2ccccc2cc1C(=O)N(CCN(C)C)c1nc2c(F)cccc2s1`, the inhibition is -10.4%.

On to `COc1ccc(CN(C)C(=O)CC(c2ccccc2)c2ccccc2)cc1`, for which the inhibition is 6.72%. Under `COc1cc(CC(=O)NCc2cccs2)cc(OC)c1OC` stands -11.7%. Under `Cc1cccc(C(=O)NNC(=O)CSc2nnc(C(C)C)n2C)c1` stands -2.77%; under `O=C(O)c1cc(S(=O)(=O)NC2CCCc3ccccc32)ccc1O` (stereo not given), 16.7%; under `O=C(NC1CCCCC1)C1c2ccccc2C(=O)N1Cc1ccco1` (stereo not given), 2.78%. Then `COC(=O)c1[nH]c2ccccc2c1NC(=O)CN1CCCc2ccccc21`, with 25.1%; and `NS(=O)(=O)c1ccc(NC(=S)NC(=O)c2cccc(Br)c2)cc1`, with 4.4%. On to `CCn1c(SCC(=O)c2ccc3ccccc3c2)nnc1-c1cccs1`, for which the inhibition was -3.35%. Under `O=C(O)c1[nH]c2ccccc2c1C(c1cccc(O)c1)c1c(C(=O)O)[nH]c2ccccc12` stands -5.15%; under `CSCc1cc(N2CCOCC2)nc(SCc2ccc(Cl)cc2Cl)n1`, 30.9% (active). Then `Cc1cccc2c1cnn2C(=O)CCC(=O)NC1CCCCC1`, with -4.08%; and `COc1cc(-c2cc(C(=O)OCC(=O)Nc3ccc4c(c3)OCO4)c3ccccc3n2)cc(OC)c1OC`, with 3.34%.

For the compound `O=C(CSc1ncccn1)NC(=O)NCc1ccccc1`, the inhibition was 34.2%. Then `OCCCNc1nccc(-c2cc(Nc3cccc(Cl)c3)ncn2)n1`, with 51.3% (active); and `CCN(CC)CCCNC(=O)c1c(O)c2cc(F)cc3c2n(c1=O)C(C)CC3` (stereo not given), with 2.56%. Turning to `COCCOC1CCN(C(=O)c2ccc(OC)c(OC3CCN(C(C)C)CC3)c2)CC1`, the inhibition is 3.86%. Take `COc1ccc(-c2nc3c(s2)CCc2onc(-c4ccc(OC)cc4)c2-3)cc1`: the inhibition was -4%. Under `CN(C)N1C(N)=C(C#N)C(c2ccc(Br)cc2)C2=C1CCCC2=O` (stereo not given) stands -14.3%; under `CCCOc1ccc(N/C=C/C(=O)C(C)(C)C)cc1`, 49% (active). Then `O=C(CN1CCN(c2ccccc2F)CC1)c1ccc2c(c1)OCO2`, with 53% (active).

On to `Cc1ccc(NC(=O)Nc2cccnc2)cc1`, for which the inhibition was 29% (active). Then `Cc1ccc(NC(=O)c2csc3c2CCCC3)cc1`, with 110% (active); and `COc1cccc(NC(=O)CSc2nnc(Cc3ccc(OC)c(OC)c3)o2)c1`, with -3.46%.

On to `OCCNc1nc(Nc2ccc(Cl)c(Cl)c2)nc2ccccc12`, for which the inhibition was 29.5%. For `COc1ccccc1NC(=O)C1CCN(C(=O)c2ccc(C(C)(C)C)cc2)CC1`, the inhibition was 18.1%. Under `COc1ccc(C(=O)NCC(=O)N/N=C/c2cccnc2)cc1` stands -9.22%; under `O=C(NC(=S)Nc1ccc(NC(=O)c2cccs2)cc1)c1ccc([N+](=O)[O-])cc1`, 36.1%. Then `Cc1ccnc(NC(=O)C(C)N2C(=O)c3ccccc3C2=O)c1` (stereo not given), with 16.9%; and `O=C(/C=C/c1ccc(Cl)cc1)NCCCn1ccnc1`, with 63.2%. Then `COc1cc(/C=N/NC(=O)Nc2ccccc2)ccc1OCCOc1ccccc1C`, with -4.02%. With `O=C(NCc1ccco1)c1ccc([N+](=O)[O-])cc1Cl`, the inhibition is -6.09%.

With `O=C(N/N=C/c1cccc(OC(=O)c2ccc([N+](=O)[O-])cc2)c1)c1cccnc1`, the inhibition is -3.03%. Under `O=C1/C(=C/c2cccs2)CCc2ccccc21` stands 85.4% (active); under `Cc1cc(CNC(=O)C2CCC(=O)N(CCc3ccc(Cl)cc3)C2)no1` (stereo not given), -7.54%. Consider `Cc1cc(Br)ccc1NC(=O)c1sc2ncn(CC(=O)N3CCN(c4ccccn4)CC3)c(=O)c2c1C`, for which the inhibition is -6.73%. Regarding `CC(C)c1nc(CNC(=O)CC2C(=O)NCCN2Cc2cccc(F)c2F)cs1` (stereo not given), the inhibition was -5.01%.

On to `Cc1cc(S(=O)(=O)Nc2ccc(C(=O)NCC(c3ccco3)N3CCCC3)cc2)ccc1F` (stereo not given), for which the inhibition was -11.6%. Then `O=C(CN1C(=O)COc2ccc(Cl)cc21)N1CCOCC1`, with -1.98%; and `CC(=O)Nc1ccc(Nc2c3ccccc3nc3ccccc23)cc1`, with -31.9%.

Regarding `COc1cccc(CC(=O)Nc2nc(-c3ccc(OC)c(OC)c3)cs2)c1`, the inhibition was 17.3%. Then `Cc1nnc2sc(-c3ccco3)nn12`, with -4.02%; and `CCN(c1ccccc1)S(=O)(=O)c1ccc(C(=O)Nc2nccs2)cc1`, with -6.9%. Under `CC(C)Cc1cc(C(=O)NCCc2ccccc2)no1` stands 87.5% (active); under `COC(=O)C1(C)NC(c2ccccc2OC)C2C(=O)N(c3ccccc3)C(=O)C21` (stereo not given), -11.2%; under `Cc1cc(=O)oc2c(C)c(OC(C)C(=O)NC3CCN(Cc4ccccc4)CC3)ccc12` (stereo not given), -5.37%. Take `Cc1ccc2ccc3c(c2n1)NS(=O)(=O)c1ccccc1-3`: the inhibition is -4.77%. Under `CC(C)(C)OC(=O)CNC(=O)c1[nH]cnc1C(=O)N[C@@H](Cc1ccccc1)C(=O)OCc1ccccc1` stands 7.26%. Under `COc1ccccc1N(CC(=O)NC1CCCC1)C(=O)C1(C)CC(=O)N=C2C=CC(C)=CN21` (stereo not given) stands -13.3%; under `O=C(Nc1ccccc1)c1ccc2nsnc2c1`, 64.7% (active); under `COC(=O)C1(C)CC1(c1ccccc1)c1ccccc1` (stereo not given), -7.31%. Under `CC(C)c1ccc(S(=O)(=O)NC2CCCC2)cc1` stands -8.49%; under `O=C(CCn1nnc2ccccc21)OCC(=O)c1ccc([N+](=O)[O-])cc1`, -9.08%; under `CCN(C(=O)C1CCCN(c2nc(-c3ccc(OC)cc3)no2)C1)c1ccc(OC)cc1` (stereo not given), 9.76%.

As to `Cc1ccc(CNC(=O)Cc2cn(C)c3ccccc23)cc1`, the inhibition was 12.6%. Then `COc1cccc(N2CCN(c3ccc4nnc(CCC(=O)N5CCN(C)CC5)n4n3)CC2)c1`, with -1.7%; and `O=S(=O)(c1ccc(Cl)cc1)c1nc(-c2ccccc2F)oc1NCCN1CCOCC1`, with -6.01%; and `Cc1ccc(CN(CC(=O)NC2CCCCC2)C(=O)c2csnn2)cc1`, with -2.02%. Under `N#Cc1cccc(NC(=O)CCC2CCCC2)c1` stands 33.8% (active). Under `CC1(C)CCSC(/C=C/c2ccccc2)=N1` stands 52.2% (active).

`O=C(NC1CCCC1)C(c1ccc(Cl)cc1)N(C(=O)c1csnn1)C1CC1` (stereo not given): the inhibition is 2.36%.

Regarding `COC(=O)c1ccccc1SC1CC(=O)N(c2cccc(C)c2)C1=O` (stereo not given), the inhibition was 25.9%. With `Cc1cc(C)n(CCC(=O)N2CCN(S(=O)(=O)c3ccc(C)c(C)c3)CC2)n1`, the inhibition is -6.68%. Then `CC(C)(C)Nc1nc(-c2ccccn2)nc2ccccc12`, with -14.9%; and `Cc1cccc(C(=O)OCC(=O)Nc2ccc(F)cc2)c1`, with 27.4%; and `COc1ccccc1CCNC(=O)c1cnccn1`, with 10.7%. Under `Cn1nccc1C(=O)NC1CCCc2c1cnn2-c1ccc(F)cc1F` (stereo not given) stands 10.4%; under `COc1cccc(N(C(=O)c2snc(C(N)=O)c2N)C(C(=O)NCC2CCCO2)c2c[nH]c3ccccc23)c1` (stereo not given), -11.7%. Under `CN1CCN(NC(=O)Nc2ccc(Br)cc2)CC1` stands 24.3%.

For the compound `CCOC(=O)CC1(NC(=O)c2cc(COc3cncc(Cl)c3)on2)CCCCC1`, the inhibition is -11.8%.
